Results: PubChem BioAssay (NCI)
This is part of a sample that, as a whole, favours compounds with a hit. Of some 83,000 tested, about 20% had one in any assay.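 Results are percent growth after 48 hours of single-concentration exposure. 100 means growth as in untreated cells, lower positive values show inhibition; negative values down to -100 show cell death.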 Activity calls are given as the source filed them. How the source made its calls: active means growth percent below 10; inactive means the rest.

How the values were obtained:
Experiment in all cases: NCI-60 one-dose screen, 48 h (100 = growth as untreated, 0 = no growth, -100 = all killed)
Details in all cases: 10 µM unless noted
NCI-H23 lung = system: NCI-H23 lung
NCI-H226 lung = system: NCI-H226 lung
NCI-H322M lung = system: NCI-H322M lung
HOP-62 NSCLC = system: HOP-62 NSCLC
NCI-H460 lung = system: NCI-H460 lung
HOP-92 NSCLC = system: HOP-92 NSCLC
NCI-H522 lung = system: NCI-H522 lung
A549/ATCC NSCLC = system: A549/ATCC NSCLC
786-0 renal = system: 786-0 renal
COLO 205 colon = system: COLO 205 colon

Measured: growth

CC1CC(=O)C2=C(C1)Nc1ccc(Br)cc1CC2c1c[nH]c2ccc(Br)cc12 (stereo not given)
inactive: NCI-H23 lung 66.8% | NCI-H226 lung 65.5% | NCI-H322M lung 70.9% | HOP-62 NSCLC 65.2% | NCI-H460 lung 34.5% | HOP-92 NSCLC 76.6% | NCI-H522 lung 18.4% | A549/ATCC NSCLC 42.3% | 786-0 renal 51.2% | COLO 205 colon 66.2%

Nc1ccc(Nc2ncnc3sc4c(c23)CCN(Cc2ccccc2)C4)cc1
inactive: NCI-H23 lung 102% | NCI-H226 lung 91.5% | NCI-H322M lung 101% | HOP-62 NSCLC 103% | NCI-H460 lung 105% | HOP-92 NSCLC 92.2% | NCI-H522 lung 91.3% | A549/ATCC NSCLC 100% | 786-0 renal 105% | COLO 205 colon 115%

FC(F)(F)c1cc(Br)cc(-c2cc(-c3ccc4c(c3)OCCO4)[nH]n2)c1
active: NCI-H460 lung 5.69% | COLO 205 colon -12.9%
inactive: NCI-H23 lung 40.1% | NCI-H226 lung 53.8% | NCI-H322M lung 45.4% | HOP-62 NSCLC 52.2% | HOP-92 NSCLC 32% | NCI-H522 lung 20.5% | A549/ATCC NSCLC 22.1% | 786-0 renal 28.3%

Clc1cccc(/C=N/Nc2nc(N/N=C/c3cccc(Cl)c3)nc(N3CCCCC3)n2)c1
inactive: NCI-H23 lung 97.8% | NCI-H226 lung 82% | NCI-H322M lung 101% | HOP-62 NSCLC 104% | NCI-H460 lung 96.5% | HOP-92 NSCLC 108% | NCI-H522 lung 88.3% | A549/ATCC NSCLC 86.3% | 786-0 renal 95.2% | COLO 205 colon 102%

O=C1[C@H]2Cc3c([nH]c4ccccc34)[C@H](c3ccc(Cl)cc3)N2C(=O)CN1C1CCN(CC2CCCCC2)CC1
inactive: NCI-H23 lung 75.8% | NCI-H226 lung 88.2% | NCI-H322M lung 93.6% | HOP-62 NSCLC 79.7% | NCI-H460 lung 35.5% | HOP-92 NSCLC 70.5% | NCI-H522 lung 71.5% | A549/ATCC NSCLC 64.4% | 786-0 renal 75% | COLO 205 colon 51.4%

O=C(CSc1nc2ccccc2c(=O)n1-c1ccc(Cl)c(Cl)c1)Nc1ccc(S(=O)(=O)Nc2ccc(Cl)nn2)cc1
inactive: NCI-H23 lung 91.6% | NCI-H226 lung 90.9% | NCI-H322M lung 91.7% | HOP-62 NSCLC 87.8% | NCI-H460 lung 99.4% | HOP-92 NSCLC 72.5% | NCI-H522 lung 90% | A549/ATCC NSCLC 91.9% | 786-0 renal 98.9% | COLO 205 colon 94.9%

CCC(=C(c1ccc(OCCN2CCCCCC2)cc1)c1ccc(OCCN2CCCCCC2)cc1)c1ccc(Cl)cc1
active: NCI-H460 lung -39.7% | NCI-H522 lung -5.58% | A549/ATCC NSCLC -21.3% | 786-0 renal -81.1% | COLO 205 colon -57.7%
inactive: NCI-H23 lung 19.4% | NCI-H226 lung 52.1% | NCI-H322M lung 18% | HOP-62 NSCLC 58.2% | HOP-92 NSCLC 32.3%

CC(C)(O)c1cncc(-c2ccc3ncc(C#N)c(N4CCc5cc(F)c(Cl)cc54)c3c2)c1
inactive: NCI-H23 lung 26.8% | NCI-H322M lung 11% | NCI-H460 lung 11.1% | COLO 205 colon 14.5%
active: NCI-H226 lung -6.33% | HOP-62 NSCLC 1.17% | HOP-92 NSCLC -8.73% | NCI-H522 lung -2.54% | A549/ATCC NSCLC 6.02% | 786-0 renal 8.75%

COc1ccc(/C(=N\NC(N)=S)c2ccc(Cl)cc2)cc1OC
active: NCI-H522 lung -10% | COLO 205 colon 0.963%
inactive: NCI-H23 lung 27.4% | NCI-H226 lung 51.6% | NCI-H322M lung 53.6% | HOP-62 NSCLC 27.5% | NCI-H460 lung 12% | HOP-92 NSCLC 48.6% | A549/ATCC NSCLC 42.4% | 786-0 renal 42.1%

O=[N+]([O-])c1ccc(NC(=S)NNC(=S)Nc2ccc(F)cc2)cc1
inactive: NCI-H23 lung 89.6% | NCI-H226 lung 94.2% | NCI-H322M lung 76.9% | HOP-62 NSCLC 97% | NCI-H460 lung 90.9% | HOP-92 NSCLC 72.9% | NCI-H522 lung 70.1% | A549/ATCC NSCLC 88.2% | 786-0 renal 97.3% | COLO 205 colon 115%

COc1ccc(-c2c3c(cn2Cc2cccc(OC)c2)-c2oncc2CCC3)cc1
inactive: NCI-H23 lung 105% | NCI-H226 lung 85% | NCI-H322M lung 103% | HOP-62 NSCLC 102% | NCI-H460 lung 98.9% | HOP-92 NSCLC 74.2% | NCI-H522 lung 96.3% | A549/ATCC NSCLC 98.9% | 786-0 renal 103% | COLO 205 colon 95.2%

Cc1ccc2c(n1)C(=O)C(Cl)=C(Nc1cccc(C(=O)OC(C)(C)C)c1)C2=O
inactive: NCI-H23 lung 73.7% | NCI-H226 lung 82.8% | NCI-H322M lung 112% | HOP-62 NSCLC 108% | NCI-H460 lung 101% | HOP-92 NSCLC 88.8% | NCI-H522 lung 60.6% | A549/ATCC NSCLC 106% | 786-0 renal 99.8% | COLO 205 colon 119%

CCNC(=O)Oc1ccc(/C(=C(/C)c2ccc(OC)cc2)c2ccc(OCCN3CCCCCC3)cc2)cc1
inactive: NCI-H23 lung 52.8% | NCI-H226 lung 87.4% | NCI-H322M lung 80.9% | HOP-62 NSCLC 31.9% | NCI-H460 lung 16.7% | HOP-92 NSCLC 49.5% | NCI-H522 lung 93.1% | A549/ATCC NSCLC 54.4% | 786-0 renal 35.5%
active: COLO 205 colon -41.1%

CN1CCN(CC#CCn2c3c(c4ccccc42)C[C@]2(C)[C@H]4CC=C5[C@@H]6CC(C)(C)CC[C@]6(C(=O)N6CCOCC6)CC[C@@]5(C)[C@]4(C)CC[C@H]2C3(C)C)CC1
inactive: NCI-H23 lung 74% | NCI-H226 lung 85.7% | NCI-H322M lung 94.9% | HOP-62 NSCLC 91.7% | NCI-H460 lung 17.6% | HOP-92 NSCLC 22.5% | NCI-H522 lung 97% | A549/ATCC NSCLC 41.9% | 786-0 renal 76.3% | COLO 205 colon 87.3%

COc1ccc(-c2cc(-c3ccc(N(C)C)cc3)n3c(n2)nc2ccccc23)cc1
active: HOP-92 NSCLC -5.95%
inactive: NCI-H23 lung 68% | NCI-H226 lung 60.8% | NCI-H322M lung 82.2% | HOP-62 NSCLC 77.9% | NCI-H460 lung 53.3% | NCI-H522 lung 17.7% | A549/ATCC NSCLC 38.6% | 786-0 renal 42.8% | COLO 205 colon 59.4%

CC(C)NC(=O)c1cc(-c2ccc(NC(=O)Nc3ccc(F)cc3)cc2)nc2cccnc12
inactive: NCI-H23 lung 99.4% | NCI-H226 lung 99.1% | NCI-H322M lung 104% | HOP-62 NSCLC 101% | NCI-H460 lung 104% | HOP-92 NSCLC 96.7% | NCI-H522 lung 96.8% | A549/ATCC NSCLC 104% | 786-0 renal 97.1% | COLO 205 colon 118%

Cc1ccc(C(=O)CSc2nc3ccccc3c(=O)n2C)cc1
inactive: NCI-H23 lung 79.7% | NCI-H226 lung 78.5% | NCI-H322M lung 89.1% | HOP-62 NSCLC 94% | NCI-H460 lung 95.5% | HOP-92 NSCLC 79.6% | NCI-H522 lung 85.3% | A549/ATCC NSCLC 101% | 786-0 renal 97.9% | COLO 205 colon 119%

CN1CC[C@@H]2[C@@]3(C)CC[C@H](O)C(C)(C)[C@@H]3CC[C@@]2(C)[C@]2(C)CC[C@@]3(CO)CCC(C)(C)C[C@@H]3C12 (stereo not given in full)
active: COLO 205 colon -2.47%
inactive: NCI-H23 lung 90.7% | NCI-H226 lung 94.4% | NCI-H322M lung 98.8% | HOP-62 NSCLC 101% | NCI-H460 lung 98.3% | HOP-92 NSCLC 66.8% | NCI-H522 lung 98% | A549/ATCC NSCLC 86% | 786-0 renal 80.7%

CC[C@H](CC[C@@H](C)[C@H]1CC[C@H]2[C@@H]3CC(=O)C4=CC(=O)/C(=C/c5ccc([N+](=O)[O-])cc5)C[C@]4(C)[C@H]3CC[C@]12C)C(C)C
inactive: NCI-H23 lung 103% | NCI-H226 lung 103% | NCI-H322M lung 103% | HOP-62 NSCLC 104% | NCI-H460 lung 106% | HOP-92 NSCLC 114% | NCI-H522 lung 97.4% | A549/ATCC NSCLC 99% | 786-0 renal 99% | COLO 205 colon 118%

Cc1ccsc1[C@H]1c2[nH]c3ccccc3c2C[C@H]2C(=O)N(CCCCCCC(=O)NO)CC(=O)N12
inactive: NCI-H23 lung 89.6% | NCI-H226 lung 97.3% | NCI-H322M lung 81.1% | HOP-62 NSCLC 101% | NCI-H460 lung 78.4% | HOP-92 NSCLC 92.6% | NCI-H522 lung 58.8% | A549/ATCC NSCLC 99.3% | 786-0 renal 99.1% | COLO 205 colon 96.5%

O=C1[C@@H]2Cc3c([nH]c4ccccc34)[C@H](c3ccc(Cl)cc3)N2C(=O)CN1C1CCN(Cc2ccccc2)CC1
inactive: NCI-H23 lung 74.1% | NCI-H226 lung 70.5% | NCI-H322M lung 59.2% | HOP-62 NSCLC 75.7% | NCI-H460 lung 34.4% | HOP-92 NSCLC 41.4% | NCI-H522 lung 84.6% | A549/ATCC NSCLC 38.8% | 786-0 renal 68.1% | COLO 205 colon 53.4%

O=C(/C=C/C=C/c1csc(Br)n1)NO
inactive: NCI-H23 lung 103% | NCI-H226 lung 103% | NCI-H322M lung 99.4% | HOP-62 NSCLC 112% | NCI-H460 lung 92.2% | HOP-92 NSCLC 129% | NCI-H522 lung 79.1% | A549/ATCC NSCLC 93.5% | 786-0 renal 101% | COLO 205 colon 110%

NC1C2CCC1CN(c1cnc(C(=O)Nc3cc(F)cc4cccnc34)cn1)C2 (stereo not given)
inactive: NCI-H23 lung 75.1% | NCI-H226 lung 75.7% | NCI-H322M lung 84.3% | HOP-62 NSCLC 81.2% | NCI-H460 lung 68.1% | HOP-92 NSCLC 47.9% | NCI-H522 lung 72.3% | A549/ATCC NSCLC 68.6% | 786-0 renal 67%
active: COLO 205 colon -0.393%
